MEKK3 PB1 HTS: raises or lowers MEK5 binding to the human MEKK3 PB1 domain. Q99759. bead-based flow cytometry, Alexa488-MEK5 binding to MEKK3; actives lie on both sides; 0 = blocked by unlabeled MEK5, 100 = vehicle. binding response (% of control), % at 10 µM. 1.4% of 290,000 active;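 active = binding response more than 3 SD above or below the average of its plate-row segment, actives on both sides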;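 also: Alexa488 bead fluorescence after subtracting the streptavidin-only scavenger bead signal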
Target sequence (Q99759 whole entry, looked up, the tested form may be a part): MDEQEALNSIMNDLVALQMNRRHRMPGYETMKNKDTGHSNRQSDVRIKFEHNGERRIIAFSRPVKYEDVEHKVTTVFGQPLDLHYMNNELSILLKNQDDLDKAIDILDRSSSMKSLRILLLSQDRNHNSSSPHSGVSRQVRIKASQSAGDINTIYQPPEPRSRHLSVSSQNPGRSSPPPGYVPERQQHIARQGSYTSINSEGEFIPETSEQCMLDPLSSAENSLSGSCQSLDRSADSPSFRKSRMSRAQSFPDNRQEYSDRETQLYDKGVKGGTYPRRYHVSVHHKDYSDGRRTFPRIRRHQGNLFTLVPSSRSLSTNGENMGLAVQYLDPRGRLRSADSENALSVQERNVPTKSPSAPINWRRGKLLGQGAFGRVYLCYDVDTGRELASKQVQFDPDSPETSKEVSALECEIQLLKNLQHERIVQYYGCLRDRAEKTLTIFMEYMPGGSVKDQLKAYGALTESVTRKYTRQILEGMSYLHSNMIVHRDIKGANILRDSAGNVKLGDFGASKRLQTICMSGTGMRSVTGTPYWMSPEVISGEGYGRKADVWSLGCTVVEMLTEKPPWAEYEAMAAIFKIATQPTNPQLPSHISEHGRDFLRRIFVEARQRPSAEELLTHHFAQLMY
MEKK2wt PB1 HTS: raises or lowers MEK5 binding to wildtype human MEKK2 PB1 domain. Q9Y2U5. bead flow cytometry, Alexa488-MEK5 binding to MEKK2 WT; actives lie on both sides. binding response (% of control), % at 10 µM. 1.1% of 290,000 active. AID 1531; in the data active = binding response below about 67% or above about 130%
MEKK2 mut-MEK5: signal of MEK5 binding to mutant human MEKK2 PB1 domain; 0.35% of 290,000 active; AID 1530; bead flow cytometry, Alexa488-MEK5 binding to MEKK2 mutant; percent response, % at 10 µM; in the data active = percent response above about 24%, passing the limit was not always enough
VLA-4 inh: inhibition in a human VLA-4 binding assay; VLA-4 expressing cells, ligand binding flow cytometry; inhibition, % (about 7 µM as worked out from the volumes in the protocol); 0.2% of 330,000 active; AID 2557; in the data active = inhibition above about 50%
MEKK2wt confirm: raises or lowers MEK5 binding to wildtype human MEKK2, retest. shares compounds with MEKK3 PB1 HTS. bead flow cytometry, Alexa488-MEK5 binding to MEKK2 WT; actives lie on both sides. binding response (% of control), % at 10 µM. 2.4% of 5,900 active. AID 1892; in the data active = binding response below about 16% or above about 210%; inactive = in between
MEKK2mut-MEK5: signal of MEK5 binding to mutant human MEKK2, retest. shares compounds with MEKK3 PB1 HTS. bead flow cytometry, Alexa488-MEK5 binding to MEKK2 mutant. percent response, % at 10 µM. 2% of 5,900 active. AID 1893; in the data active = percent response mostly above about 71%, no sharp cut-off; inactive = mostly below about 38%;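 also: higher means compound restores mutant binding toward wildtype level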
MEKK3 confirm: confirmation of inhibitors of MEK5 binding to human MEKK3 | shares compounds with MEKK3 PB1 HTS | AID 1894 | bead flow cytometry, Alexa488-MEK5 binding to MEKK3; hits give low values | 1.8% of 5,900 active | binding response (% of control), % at 10 µM;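 active = binding response below 72% of control, or above a set upper limit, though filed actives all read lower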;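 also: 100% = DMSO only wells and 0% = binding blocked by excess unlabeled MEK5; lower values mean stronger disruption of MEK5 binding to MEKK3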
* hit, by the source's call; i = inactive; · = no result given; [ ] = another dose, or the depositor's remark. A selection: hits, their analogues and other compounds. The true share with any hit is near 2.2%.

SMILES | MEKK3 PB1 HTS | MEKK2wt PB1 HTS | MEKK2 mut-MEK5 | VLA-4 inh | MEKK2wt confirm | MEKK2mut-MEK5 | MEKK3 confirm
Cn1c(NC(=O)C[n+]2cc(-c3ccc(Cl)cc3)n3c2CCC3)cc(=O)n(C)c1=O | 95.0 | 94.0 | -1.0 | 2.4 | · | · | ·
CCN(CC)CCCNC(=O)Cn1cnc2sc(C)c(S(=O)(=O)N3CCC(C)CC3)c2c1=O | 102.0 | 108.0 | 0.0 | 3.7 | · | · | ·
COc1ccccc1N1CCN(C2CCN(S(=O)(=O)c3ccc(C)cc3)CC2)CC1 | 86.0 | 90.0 | -9.0 | 4.6 | · | · | ·
CC(NC(=O)C(C)(C)C)c1nc2ccccc2n1C (configuration not stated) | 0.0*[inhibitor] | 0.0*[inhibitor] | -16.0 | 28.4 | 108.0 | 7.0 | 101.0
CCNc1ccc(C(=O)OCC(=O)NCc2ccccc2Cl)cc1[N+](=O)[O-] | 140.0* | 111.0 | 1.0 | 18.0 | 100.0 | -2.0 | 102.0
NS(=O)(=O)c1ccc(Nc2ncccc2[N+](=O)[O-])cc1 | 1.0*[inhibitor] | 0.0*[inhibitor] | -41.0 | 0.0 | 95.0 | -1.0 | 104.0
C=CCNC(=S)NNc1nc2c(c(=O)[nH]1)C1(CCCC1)Cc1ccccc1-2 | 142.0* | 108.0 | 0.0 | 17.8 | 102.0 | -3.0 | 102.0
Cc1ccc(/C=C2\CCC3=C2OC(N)=C(C#N)C3c2ccc(C)cc2)cc1 (configuration not stated) | 118.0 | 101.0 | 108.0* | i | 92.0 | -17.0 | 95.0
COc1cccc(OC)c1NC(=O)Cc1nn(C)c(=O)c2ccccc12 | 125.0* | 123.0 | 8.0 | 6.0 | 98.0 | 1.0 | 98.0
CC(=O)N1CCN(CC(=O)Nc2cc([N+](=O)[O-])ccc2Cl)CC1 | 105.0 | 106.0 | 9.0 | -0.3 | · | · | ·
O=C1CCc2cc(S(=O)(=O)Nc3ccc(F)cc3)ccc2N1 | · | · | · | 15.2 | · | · | ·
Cc1cc(C)cc(NC(=S)Nc2cccc3cnccc23)c1 | 107.0 | 140.0* | 7.0 | · | 107.0 | 3.0 | 103.0
CCC1(CC)C(=O)C2=C3C1[C@H](C(=O)OC)CC(C(=O)OC)C[C@H]3[C@H]1C(=O)N(c3ccccc3)C(=O)[C@H]1[C@H]2C (some centres not stated) | 57.0*[inhibitor] | 75.0 | -9.0 | -12.9 | 96.0 | 6.0 | 97.0
CC(=O)Nc1nc(COc2ccccc2)cs1 | 102.0 | 101.0 | 4.0 | 0.1 | · | · | ·
C#CCOCCOCCOCCNc1nc(N2CCN(C(=O)[C@H](CCC(=O)O)n3cc(C(N)Cc4ccc(O)cc4)nn3)CC2)nc(N2CCN(C(=O)[C@H](Cc3cc4ccccc4[nH]3)n3cc(C(N)CC(C)C)nn3)CC2)n1 (some centres not stated) | 107.0 | 145.0* | 29.0 | -9.0 | 120.0 | 8.0 | 102.0
Cc1ccc(C)c(OCC(=O)Nc2ccc3c(c2)OCO3)c1C | 105.0 | 93.0 | 0.0 | -2.2 | · | · | ·
CCc1ccc(C(O)(CNCc2ccccc2)c2ccccc2)cc1 (configuration not stated) | 111.0 | 120.0 | 26.0* | -2.9 | 114.0 | 9.0 | 106.0
CCOC(=O)C1=C(O)c2ccccc2C(=O)/C1=C\c1ccc(C)cc1 | 68.0*[inhibitor] | 95.0 | 0.0 | · | 98.0 | 0.0 | 103.0
CN1CCN(c2ccccc2NC(=O)c2ccc(-c3ccc(Br)cc3)o2)CC1 | 104.0 | 125.0 | 13.0 | 11.8 | · | · | ·
O=S(=O)(Nc1cccnc1)c1cccs1 | 41.0*[inhibitor] | 54.0 | -24.0 | -14.4 | 111.0 | 14.0 | 106.0
NS(=O)(=O)c1ccc(Nc2ccc([N+](=O)[O-])c3nonc23)cc1 | 93.0 | 89.0 | -2.0 | -1.3 | · | · | ·
O=C(Nc1ccccc1)N(C1=NCCCCS1)c1ccccc1 | 98.0 | 99.0 | 2.0 | 0.7 | · | · | ·
CCCn1c2ccccc2c2nnc(SCc3[nH]c(=O)[nH]c3C(=O)CCCCC(=O)OCC)nc21 | 100.0 | 107.0 | 8.0 | 34.3 | · | · | ·
N#Cc1ccc2nc3c(nc2c1)CCCC3 | 101.0 | 103.0 | 6.0 | 13.1 | · | · | ·
Cc1cc(NC(=O)CC2CCCC2)ccc1Br | 99.0 | 99.0 | -5.0 | 4.0 | · | · | ·
SMILES | MEKK3 PB1 HTS | MEKK2wt PB1 HTS | MEKK2 mut-MEK5 | VLA-4 inh | MEKK2wt confirm | MEKK2mut-MEK5 | MEKK3 confirm
O=C(COc1cc2oc(=O)cc(-c3ccccc3)c2cc1Cl)NCCN1CCOCC1 | 101.0 | 104.0 | 2.0 | 9.2 | · | · | ·
CCN1CCN(C(=S)NC(=O)c2cccc(Br)c2)CC1 | · | · | · | 6.6 | · | · | ·
Cc1nn2c(N3CCCC3)c3c(nc2c1-c1ccccc1)CCC3 | 37.0*[inhibitor] | 30.0*[inhibitor] | -13.0 | 1.7 | 96.0 | 2.0 | 103.0
Cc1ccc(OCCNC(=O)c2cccc(S(=O)(=O)N3CCN(C)CC3)c2)cc1 | · | · | · | 4.5 | · | · | ·
CCCn1c(SCC(=O)NCc2ccc3c(c2)OCO3)n[nH]c1=O | · | · | · | 0.0 | · | · | ·
COc1cccc(OC)c1-c1nn2c(-c3cc(-c4ccccc4)n[nH]3)nnc2s1 | 78.0*[inhibitor] | 80.0 | -12.0 | 22.6 | 32.0 | -26.0 | 48.0*
Cn1nc(-c2ccc(Cl)cc2)cc1NC(=O)CC(C)(C)CC(=O)O | 129.0* | 124.0 | 26.0 | -1.2 | 96.0 | -3.0 | 93.0
COc1ccc(Cn2c(-c3ccc(Br)cc3)c[n+]3ccccc23)cc1 | 110.0 | 140.0* | 36.0 | 9.2 | 118.0 | 11.0 | 106.0
CC(C)N1CCC2(CC1)N=C(c1ccc3c(c1)OCO3)CC(c1cc(Cl)ccc1O)N2 (configuration not stated) | 111.0 | 138.0* | 26.0* | 1.0 | 122.0 | 8.0 | 107.0
CC(C)(CNC(=O)CCC1CCCC1)CNC(=O)CCC1CCCC1 | 99.0 | 99.0 | 3.0 | -9.1 | · | · | ·
CCOC(=O)c1ccc(NS(=O)C23CC4CC(CC(C4)C2)C3)cc1 (configuration not stated) | 97.0 | -6.0*[inhibitor] | -35.0 | 1.3 | 105.0 | -1.0 | 103.0

From PubChem
